# Measured values published in PubChem BioAssay.
# What was measured:
# [1] = target: PEG-3 (UniProt Q6IN02); assay: inhibition of PEG-3 promoter-driven reporter – cell-based, HeLa, luciferase, CREF/GAPDH counter-screen panel, dose response (AID 624167); settings: CREF/GAPDH counter-screens; HeLa PEG-Prom luciferase reporter, overnight, run 1, dose range 1, at 100 µM (top of the series) unless noted
# [2] = target: PEG-3 (UniProt Q6IN02); assay: as above; settings: CREF/GAPDH counter-screens; HeLa PEG-Prom luciferase reporter, overnight, run 2, dose range 1, at 100 µM (top of the series) unless noted
# [3] = NFkB reporter suppression in cystic fibrosis bronchial cells – cell-based, uHTS hits, panel, cytotoxicity readout, dose response (AID 624344); settings: CF bronchial epithelial cells, PAF-induced NFkB reporter inhibition, with PAF, run 1; at 79 µM (top of the series) unless noted
# [4] = as above; settings: CF bronchial epithelial cells, PAF-induced NFkB reporter inhibition, with PAF, run 2; at 79 µM (top of the series) unless noted
# [5] = target: Tumor necrosis factor receptor superfamily member 10B (Homo sapiens) (UniProt O14763); assay: viability loss of caspase-8 NB7 cells with TRAIL – with/without TRAIL, luminescence panel, confirmation (AID 651596); settings: NB7 neuroblastoma + caspase-8, TRAIL sensitization, NB7 Caspase-8, with TRAIL, mean of runs, at 10 µM, stronger effect = higher value
# Chain of Tumor necrosis factor receptor superfamily member 10B (Homo sapiens) (O14763 whole entry, looked up): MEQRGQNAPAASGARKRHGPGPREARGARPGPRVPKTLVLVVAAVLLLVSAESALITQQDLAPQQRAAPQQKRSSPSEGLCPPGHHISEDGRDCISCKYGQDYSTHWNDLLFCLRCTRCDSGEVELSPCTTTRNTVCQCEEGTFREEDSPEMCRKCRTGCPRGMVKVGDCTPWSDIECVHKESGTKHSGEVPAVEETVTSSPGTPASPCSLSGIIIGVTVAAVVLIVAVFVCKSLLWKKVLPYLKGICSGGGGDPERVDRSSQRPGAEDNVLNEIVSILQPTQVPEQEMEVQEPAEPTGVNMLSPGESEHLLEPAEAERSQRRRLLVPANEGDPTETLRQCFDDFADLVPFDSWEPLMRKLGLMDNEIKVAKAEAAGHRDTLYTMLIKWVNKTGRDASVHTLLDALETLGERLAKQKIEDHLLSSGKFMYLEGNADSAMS
# [6] = as above; settings: NB7 neuroblastoma + caspase-8, without TRAIL, NB7 Caspase-8, without TRAIL, mean of runs, at 10 µM
# [7] = system: Rat fibroblasts (CREF); assay: inhibition of PEG-3 promoter-driven reporter – cell-based, HeLa, luciferase, CREF/GAPDH counter-screen panel, dose response (AID 624167); settings: CREF/GAPDH counter-screens; run 1, dose range 1, at 100 µM (top of the series)
# [8] = system: Rat fibroblasts (CREF); assay: as above; settings: CREF/GAPDH counter-screens; run 2, dose range 1, at 100 µM (top of the series)
# [9] = target: Tumor necrosis factor receptor superfamily member 10B (Homo sapiens) (UniProt O14763); assay: compound enhancement of TRAIL-induced cell killing – NB7 cells plus caspase-8, luminescence, panel, dose response (AID 652002); settings: NB7 neuroblastoma +caspase-8, TRAIL sensitization, luminescence viability, NB7+Caspase-8, with TRAIL, run 1; at 12.5 µM (top of the series)
# [10] = target: Tumor necrosis factor receptor superfamily member 10B (Homo sapiens) (UniProt O14763); assay: as above; settings: NB7 neuroblastoma +caspase-8, TRAIL sensitization, luminescence viability, NB7+Caspase-8, with TRAIL, run 2; at 12.5 µM (top of the series)
# [11] = as above; settings: NB7 neuroblastoma +caspase-8, no TRAIL, compound-alone cytotoxicity counter-screen, luminescence viability, NB7+Caspase-8, run 1; at 12.5 µM (top of the series) unless noted
# [12] = as above; settings: NB7 neuroblastoma +caspase-8, no TRAIL, compound-alone cytotoxicity counter-screen, luminescence viability, NB7+Caspase-8, run 2; at 12.5 µM (top of the series) unless noted
# Chain of PEG-3 (Q6IN02 whole entry, looked up): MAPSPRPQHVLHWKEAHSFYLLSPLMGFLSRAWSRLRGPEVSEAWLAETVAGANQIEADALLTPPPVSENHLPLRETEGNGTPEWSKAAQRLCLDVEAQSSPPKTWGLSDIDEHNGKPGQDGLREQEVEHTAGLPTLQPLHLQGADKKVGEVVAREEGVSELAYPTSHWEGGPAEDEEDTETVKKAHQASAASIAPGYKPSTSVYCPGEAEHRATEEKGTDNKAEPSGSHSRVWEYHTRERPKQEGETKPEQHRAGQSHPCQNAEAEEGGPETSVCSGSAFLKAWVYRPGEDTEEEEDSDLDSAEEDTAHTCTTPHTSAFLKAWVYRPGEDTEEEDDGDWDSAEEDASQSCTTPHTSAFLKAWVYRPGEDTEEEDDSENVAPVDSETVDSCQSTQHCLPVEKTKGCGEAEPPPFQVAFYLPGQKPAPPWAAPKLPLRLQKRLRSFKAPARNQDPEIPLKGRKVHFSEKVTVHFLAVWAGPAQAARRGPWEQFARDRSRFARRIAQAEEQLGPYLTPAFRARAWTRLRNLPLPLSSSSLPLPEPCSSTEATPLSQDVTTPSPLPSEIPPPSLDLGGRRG
smiles,measurement,setting,value
CCC1=C(CC2NCCc3ccccc32)CC2c3cc(OC)c(OC)cc3CCN2C1 (stereo not given),inhibition,[1],97.6%
same,inhibition,[2],99%
same,inhibition,[3],115%
same,inhibition,[4],105%
NC(=O)c1nsc(C(=O)N(c2ccccc2F)C(C(=O)NCc2ccc(F)cc2)c2ccc(O)cc2)c1N (stereo not given),inhibition,[1],101%
same,inhibition,[2],99.2%
same,inhibition,[3],106%
same,inhibition,[4],98.8%
CCN1CCN(c2ccc(S(=O)(=O)N3CCOCC3)cc2NC(=O)/C=C/c2ccc([N+](=O)[O-])cc2)CC1,inhibition,[1],100%
same,inhibition,[2],89.1%
same,activity,[5],50.9%
same,activity,[6],62.1%
FC(F)Sc1ccc(NC(=S)NC(c2ccccc2)c2ccccc2)cc1,inhibition,[1],99.8%
same,inhibition,[2],96.5%
same,inhibition,[3],116%
same,inhibition,[4],103%
COc1cccc(-c2nnc3n2N=C(C(C)(C)C)CS3)c1,inhibition,[1],98.1%
same,inhibition,[2],99%
same,inhibition,[3],105%
same,inhibition,[4],114%
CCCN(CC(=O)Nc1ccccc1C)C(=O)CCl,inhibition,[1],101%
same,inhibition,[2],98.7%
same,activity,[5],97.8%
same,activity,[6],98.2%
O=S(=O)(Nc1cccc2cccnc12)c1ccccc1,inhibition,[1],81.7%
same,inhibition,[2],97.7%
same,inhibition,[3],102%
same,inhibition,[4],109%
O=C(CN1C(=O)c2ccccc2S1(=O)=O)c1ccc2c(c1)OCCCO2,inhibition,[1],98.1%
same,inhibition,[2],98.8%
same,inhibition,[7],99.7%
same,inhibition,[8],99.4%
same,activity,[5],95.4%
same,activity,[6],94.1%
Cc1ccc(-n2cc(-c3ccccc3)c3c(N4CCOCC4)ncnc32)cc1,inhibition,[1],101%
same,inhibition,[2],102%
same,inhibition,[3],107%
same,inhibition,[4],101%
Cc1cccc(-n2ncc3c(N(C)C4CCCCC4)ncnc32)c1,inhibition,[1],89%
same,inhibition,[2],91.4%
same,activity,[5],89.4%
same,activity,[6],88%
O=C1CCCCC1Sc1nnc(-c2ccc3c(c2)OCO3)o1 (stereo not given),inhibition,[1],98.4%
same,inhibition,[2],95%
same,inhibition,[7],95%
same,inhibition,[8],94.3%
same,activity,[5],48.4%
same,activity,[6],35.9%
same,"activity, % sensitization",[9],19.6%
same,"activity, % sensitization",[10],16.8%
same,"activity, % sensitization",[11],29.8%
same,"activity, % sensitization",[12],21.7%
CCOc1cc(/C=N/N=C(N)N)ccc1OCc1ccc(Cl)cc1,inhibition,[1],99.3%
same,inhibition,[2],98.5%
same,activity,[5],70%
same,activity,[6],96.9%
COc1cc(NC(=O)c2c(F)c(F)c(F)c(F)c2F)c(OC)cc1Cl,inhibition,[1],99.8%
same,inhibition,[2],96.5%
same,activity,[5],85.1%
same,activity,[6],64.5%
CCCn1c(C)cc(C(=O)CN2C(=O)c3ccccc3S2(=O)=O)c1C,inhibition,[1],97.5%
same,inhibition,[2],98.9%
same,inhibition,[7],91.2%
same,inhibition,[8],92.1%
same,activity,[5],60.1%
same,activity,[6],62.3%
CCSc1nsc(NC(=O)Nc2cccc(OC)c2)n1,inhibition,[3],102%
same,inhibition,[4],113%
O=C(Oc1ccc(F)cc1C(=O)/C=C/c1cccs1)c1cccc([N+](=O)[O-])c1,inhibition,[3],49.3%
same,inhibition,[4],40.3%
O=C(NCCCSc1ccccc1)c1cc(Cl)ccc1O,inhibition,[3],106%
same,inhibition,[4],117%
Cc1ccccc1C(=O)N1CCN(c2ccc(NC(=O)c3cccc(OC(C)C)c3)cc2)CC1,inhibition,[3],89.1%
same,inhibition,[4],86.4%
CC(=O)N1CC(=O)N=C1SCC(=O)Nc1nc(C)c(-c2ccccc2)s1,inhibition,[3],62.6%
same,inhibition,[4],73.4%
Cc1ccnc(NC(=O)CSc2cc(=O)n(C)c3ccccc23)c1,inhibition,[3],103%
same,inhibition,[4],110%
CC(=O)Nc1ccc(-c2ccnc3c2CC(C(=O)NCc2ccccc2)O3)cc1 (stereo not given),inhibition,[3],-53.5%
same,inhibition,[4],-72.7%
CCN(CC(=O)Nc1ccc(OC)cc1)C(=O)c1cc(-c2cccs2)nn1-c1ccccc1,inhibition,[3],99.6%
same,inhibition,[4],98.4%
Cc1ccc(NC(=O)Nc2cccc([N+](=O)[O-])c2)cc1F,inhibition,[3],102%
same,inhibition,[4],113%
CC(C)OC(=O)c1cccc(C(=O)Nc2cccc(NC(=O)c3cccc(C(=O)OC(C)C)n3)n2)n1,inhibition,[3],103% [at 9.88 µM]
same,inhibition,[4],109% [at 19.8 µM]
N#CC(C#N)c1ccnc2ccccc12,inhibition,[3],110%
same,inhibition,[4],102%
Brc1ccc2ncnc(NCc3ccccc3)c2c1,inhibition,[3],108%
same,inhibition,[4],104%
Cc1ccc2[nH]cc(C(=O)CCl)c2c1,inhibition,[3],60.6%
same,inhibition,[4],72%
CC[C@H](CO)Nc1nc(Nc2cccc(Cl)c2)c2ncn(C(C)C)c2n1,inhibition,[3],106%
same,inhibition,[4],108%
CC1(C)CC(=O)C(C2C3=C(CC(C)(C)CC3=O)Oc3c(Br)cc(Br)cc32)=C(O)C1 (stereo not given),inhibition,[3],104%
same,inhibition,[4],111%
O=C(Nc1ccc(Cl)cc1)c1nc[nH]c1C(=O)NCCCCNC(=O)c1[nH]cnc1C(=O)Nc1ccc(Cl)cc1,inhibition,[3],98.8%
same,inhibition,[4],105%
O=c1[nH]nc(Sc2ncnc3sccc23)n1CCc1ccccc1,inhibition,[3],100%
same,inhibition,[4],105%
Cc1ccc(S(=O)(=O)Nc2cccc3ncccc23)s1,inhibition,[3],107%
same,inhibition,[4],97%
O=S(=O)(CC(CN1CCCC1)N1CCCC1)c1ccc2ccccc2c1 (stereo not given),inhibition,[3],96.4%
same,inhibition,[4],92.7%
CC(=O)c1ccc(-n2c(C)c(C(C)=O)c3cc(O)ccc32)cc1,inhibition,[3],56.2%
same,inhibition,[4],74.6%
CC1(C)Cc2c(ccc3ccccc23)C(=O)N1,inhibition,[3],106%
same,inhibition,[4],111%
CC(=O)Oc1ccc(N(C(C)=O)S(=O)(=O)c2ccc(Cl)cc2)c2ccccc12,inhibition,[3],99.9%
same,inhibition,[4],108%
